Test results reported in PubChem BioAssay AID1159580 (chemical genetic matrix, 2015).
Screen size: about 5,500 compounds; about 2,000 (36%) were called active. Another 18% or so got no clear call; they are omitted. Cut-off read from the data, not from the text of the source: active = normalized growth mostly below about 0.91 (no sharp cut-off); inconclusive = no clear call, values can overlap the other calls; inactive = mostly above about 0.92. Some of the results follow.

Assay: chemical genetic growth profiling, strain panel (AID 1159580);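 note: tested at 20 µM; growth read once vehicle control cultures reached saturation at 30 °C; 1 = growth at the plate median or of vehicle wells; lower values mean less growth of the strain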
Settings: growth OD

Measured: normalized growth

CNc1ccc(C(=O)CC(O)CCC(C)C2OC(=O)CC(O)CC(=O)CC(O)CC(O)CC(O)CC(O)CC3(O)CC(O)C(C(=O)OC)C(CC(OC4OC(C)C(O)C(N)C4O)/C=C/C=C/C=C/C=C/C=C/C=C/C=C/C2C)O3)cc1 (stereo unspecified)
active: S. cerevisiae deletion strains, locus YAL013W, strain DEP1, hits give low values 0.0566 | S. cerevisiae deletion strains, locus YBR021W, strain FUR4, hits give low values 0.0931 | S. cerevisiae deletion strains, locus YBR229C, strain ROT2, hits give low values 0.0524 | S. cerevisiae deletion strains, locus YCL029C, strain bik1, hits give low values 0.0837 | S. cerevisiae deletion strains, locus YDL035C, strain GPR1, hits give low values 0.0535 | S. cerevisiae deletion strains, locus YDL074C, strain BRE1, hits give low values 0.0938 | S. cerevisiae deletion strains, locus YDL101C, strain DUN1, hits give low values 0.0651 | S. cerevisiae deletion strains, locus YDL134C, strain PPH21, hits give low values 0.0946 | S. cerevisiae deletion strains, locus YDL185W, strain tfp1, hits give low values 0.056 | S. cerevisiae deletion strains, locus YDL192W, strain arf1, hits give low values 0.0619 | S. cerevisiae deletion strains, locus YDR101C, strain arx1, hits give low values 0.0612 | S. cerevisiae deletion strains, locus YDR150W, strain NUM1, hits give low values 0.0603 | S. cerevisiae deletion strains, locus YDR162C, strain NBP2, hits give low values 0.0526 | S. cerevisiae deletion strains, locus YDR318W, strain mcm21, hits give low values 0.0791 | S. cerevisiae deletion strains, locus YDR388W, hits give low values 0.0583 | S. cerevisiae deletion strains, locus YDR502C, strain sam2, hits give low values 0.0726 | S. cerevisiae deletion strains, locus YEL061C, strain CIN8, hits give low values 0.133 | S. cerevisiae deletion strains, locus YER110C, hits give low values 0.11 | S. cerevisiae deletion strains, locus YER155C, strain BEM2, hits give low values 0.0648 | S. cerevisiae deletion strains, locus YER167W, strain BCK2, hits give low values 0.0539 | S. cerevisiae deletion strains, locus YGL078C, strain dbp3, hits give low values 0.0564 | S. cerevisiae deletion strains, locus YGL086W, strain mad1, hits give low values 0.0591 | S. cerevisiae deletion strains, locus YGL248W, strain PDE1, hits give low values 0.11 | S. cerevisiae deletion strains, locus YGR078C, strain PAC10, hits give low values 0.0538 | S. cerevisiae deletion strains, locus YGR135W, strain pre9, hits give low values 0.0705 | S. cerevisiae deletion strains, locus YGR229C, strain SMI1, hits give low values 0.0606 | S. cerevisiae deletion strains, locus YGR252W, strain gcn5, hits give low values 0.194 | S. cerevisiae deletion strains, locus YHR030C, strain SLT2, hits give low values 0.0491 | S. cerevisiae deletion strains, locus YHR079C, strain IRE1 (second series), hits give low values 0.0787 | S. cerevisiae deletion strains, locus YHR094C, strain hxt1, hits give low values 0.119 | S. cerevisiae deletion strains, locus YHR129C, strain ARP1, hits give low values 0.0557 | S. cerevisiae deletion strains, locus YHR200W, strain rpn10, hits give low values 0.0615 | S. cerevisiae deletion strains, locus YIL066C, strain RNR3, hits give low values 0.12 | S. cerevisiae deletion strains, locus YIL073C, strain SPO22, hits give low values 0.63 | S. cerevisiae deletion strains, locus YIL125W, strain kgd1, hits give low values 0.0582 | S. cerevisiae deletion strains, locus YIR030C, strain dcg1, hits give low values 0.0683 | S. cerevisiae deletion strains, locus YJL095W, strain BCK1, hits give low values 0.0555 | S. cerevisiae deletion strains, locus YJL134W, strain LCB3, hits give low values 0.0513 | S. cerevisiae deletion strains, locus YJL168C, strain set2, hits give low values 0.119 | S. cerevisiae deletion strains, locus YJL187C, strain SWE1 (second series), hits give low values 0.0564 | S. cerevisiae deletion strains, locus YJR043C, strain POL32, hits give low values 0.0719 | S. cerevisiae deletion strains, locus YJR075W, strain HOC1, hits give low values 0.0687 | S. cerevisiae deletion strains, locus YKL009W, strain mrt4, hits give low values 0.0698 | S. cerevisiae deletion strains, locus YKL068W, hits give low values 0.0536 | S. cerevisiae deletion strains, locus YKL085W, strain MDH1 (second series), hits give low values 0.0497 | S. cerevisiae deletion strains, locus YKL085W, strain MDH1, hits give low values 0.0497 | S. cerevisiae deletion strains, locus YKL190W, strain CNB1, hits give low values 0.0588 | S. cerevisiae deletion strains, locus YKR001C, strain vps1, hits give low values 0.0648 | S. cerevisiae deletion strains, locus YLR039C, strain RIC1, hits give low values 0.0872 | S. cerevisiae deletion strains, locus YLR058C, strain SHM2, hits give low values 0.0574 | S. cerevisiae deletion strains, locus YLR102C, strain apc9, hits give low values 0.0963 | S. cerevisiae deletion strains, locus YLR262C, strain YPT6, hits give low values 0.0942 | S. cerevisiae deletion strains, locus YLR268W, strain sec22, hits give low values 0.0696 | S. cerevisiae deletion strains, locus YLR330W, strain CHS5, hits give low values 0.0514 | S. cerevisiae deletion strains, locus YLR342W, strain FKS1 (second series), hits give low values 0.0823 | S. cerevisiae deletion strains, locus YLR371W, strain rom2, hits give low values 0.0741 | S. cerevisiae deletion strains, locus YLR418C, strain cdc73, hits give low values 0.0943 | S. cerevisiae deletion strains, locus YML016C, strain PPZ1, hits give low values 0.136 | S. cerevisiae deletion strains, locus YML032C, strain rad52, hits give low values 0.0764 | S. cerevisiae deletion strains, locus YML124C, strain tub3, hits give low values 0.0593 | S. cerevisiae deletion strains, locus YMR078C, strain ctf18, hits give low values 0.0766 | S. cerevisiae deletion strains, locus YMR223W, strain ubp8, hits give low values 0.0693 | S. cerevisiae deletion strains, locus YMR263W, strain SAP30, hits give low values 0.0638 | S. cerevisiae deletion strains, locus YMR307W, strain GAS1, hits give low values 0.109 | S. cerevisiae deletion strains, locus YNL067W, strain RPL9B, hits give low values 0.0557 | S. cerevisiae deletion strains, locus YNL128W, strain TEP1, hits give low values 0.0601 | S. cerevisiae deletion strains, locus YNL153C, strain GIM3, hits give low values 0.0467 | S. cerevisiae deletion strains, locus YNL233W, strain BNI4, hits give low values 0.0536 | S. cerevisiae deletion strains, locus YNL250W, strain rad50, hits give low values 0.0761 | S. cerevisiae deletion strains, locus YNL271C, strain bni1, hits give low values 0.0615 | S. cerevisiae deletion strains, locus YNL298W, strain CLA4, hits give low values 0.0597 | S. cerevisiae deletion strains, locus YNL307C, strain MCK1, hits give low values 0.0706 | S. cerevisiae deletion strains, locus YNL322C, strain KRE1, hits give low values 0.0507 | S. cerevisiae deletion strains, locus YNR052C, strain pop2, hits give low values 0.0636 | S. cerevisiae deletion strains, locus YOL006C, strain TOP1, hits give low values 0.132 | S. cerevisiae deletion strains, locus YOL147C, strain pex11, hits give low values 0.0576 | S. cerevisiae deletion strains, locus YOR061W, strain CKA2, hits give low values 0.0583 | S. cerevisiae deletion strains, locus YOR069W, strain VPS5, hits give low values 0.0477 | S. cerevisiae deletion strains, locus YOR136W, strain idh2, hits give low values 0.074 | S. cerevisiae deletion strains, locus YOR144C, strain elg1, hits give low values 0.0585 | S. cerevisiae deletion strains, locus YOR184W, strain ser1, hits give low values 0.075 | S. cerevisiae deletion strains, locus YOR316C, strain cot1, hits give low values 0.1 | S. cerevisiae deletion strains, locus YPL055C, strain LGE1, hits give low values 0.0726 | S. cerevisiae deletion strains, locus YPL241C, strain CIN2, hits give low values 0.0521 | S. cerevisiae deletion strains, locus YPR119W, strain clb2, hits give low values 0.0662 | S. cerevisiae deletion strains, locus YPR141C, strain kar3, hits give low values 0.0657 | S. cerevisiae deletion strains, locus YPR163C, strain tif3, hits give low values 0.0749 | S. cerevisiae deletion strains, locus YPR167C, strain met16, hits give low values 0.0645 | S. cerevisiae deletion strains, strain wtn01, hits give low values 0.061 | S. cerevisiae strains, strain wild type, hits give low values 0.0494
inactive: S. cerevisiae deletion strains, locus YOL012C, strain htz1 0.225
